High-throughput results from PubChem BioAssay.
ELG1 repair inh = qHTS screen for small molecules that inhibit ELG1-dependent DNA repair in human embryonic kidney (HEK293T) cells expressing luciferase-tagged ELG1; 330,000 compounds, 2.3% hits; Potency, µM (series often up to 46.1 µM), actives largely listed as inhibitors; HEK293T ELG1-luciferase reporter, luminescence, 16 h; DNA damage induced by 5-fluorouridine; AID 504467, 2011; note: nearly all actives have a fitted effect of over 55% in size
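Cells (2,000 per well) received 5-fluorouridine plus test compound or DMSO and were incubated 16 hr at 37 °C, 5% CO2. Luciferase activity was read by luminescence 30 min after ONE-Glo addition; signal suppression marked inhibition of damage-induced ELG1 function.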
NPC1 promoter act = qHTS Assay for NPC1 Promoter Activators; 320,000 compounds, 2.4% hits; AID 485313, 2010; Potency, µM (series often up to 9.22 µM), actives largely listed as activators; Huh7 NPC1 promoter luciferase reporter, 24 h; note: nearly all actives have a fitted effect of over 60% in size
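Cells: Huh7 expressing luciferase under the NPC1 promoter, 1500/well. Seeded 2 h, compound added, incubated 24 h at 37 °C. Luciferase reagent, 10 min ambient, then luminescence.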
Rab9 promoter act = qHTS Assay for Rab9 Promoter Activators. Huh7 Rab9 promoter-luciferase reporter, luminescence, 24 h. Potency, µM (doses to about 9.22 µM), actives largely listed as activators. 320,000 compounds, 2.8% hits; note: nearly all actives have a fitted effect of over 60% in size
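Steps: seed 1500 Huh7 Rab9-luc cells per well, rest 2 h at 37 °C; add compound in DMSO; incubate 24 h; add luciferase reagent, 10 min ambient; read luminescence.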
ELG1 genotox = qHTS screen for small molecules that induce genotoxicity in human embryonic kidney (HEK293T) cells expressing luciferase-tagged ELG1 | 330,000 compounds, 1.3% hits | Potency, µM (titrated, usually from 46 µM), actives largely listed as activators | HEK293T ELG1-luciferase reporter, luminescence, 16 h | AID 504466, 2011; note: nearly all actives have a fitted effect of over 60% in size
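HEK293T cells expressing luciferase-tagged ELG1 were treated with compound or DMSO for 16 hr at 37°C. Luciferase activity was then read after 30 min with ONE-Glo at room temperature; rising signal flags genetic stress.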
FLuc counter = qHTS profiling assay for firefly luciferase inhibitor/activator using purifed enzyme and Km concentrations of substrates (counterscreen for miR-21 project) | Luciferin 4-monooxygenase (Photinus pyralis), P08659 | AID 588342, 2011 | Potency, µM (doses to about 57.5 µM), hits mostly inhibitors | purified FLuc, Km substrates, luminescence inhibition | 360,000 compounds, 6.9% hits; note: nearly all actives have a fitted effect of over 55% in size
Target sequence (P08659 whole entry, looked up): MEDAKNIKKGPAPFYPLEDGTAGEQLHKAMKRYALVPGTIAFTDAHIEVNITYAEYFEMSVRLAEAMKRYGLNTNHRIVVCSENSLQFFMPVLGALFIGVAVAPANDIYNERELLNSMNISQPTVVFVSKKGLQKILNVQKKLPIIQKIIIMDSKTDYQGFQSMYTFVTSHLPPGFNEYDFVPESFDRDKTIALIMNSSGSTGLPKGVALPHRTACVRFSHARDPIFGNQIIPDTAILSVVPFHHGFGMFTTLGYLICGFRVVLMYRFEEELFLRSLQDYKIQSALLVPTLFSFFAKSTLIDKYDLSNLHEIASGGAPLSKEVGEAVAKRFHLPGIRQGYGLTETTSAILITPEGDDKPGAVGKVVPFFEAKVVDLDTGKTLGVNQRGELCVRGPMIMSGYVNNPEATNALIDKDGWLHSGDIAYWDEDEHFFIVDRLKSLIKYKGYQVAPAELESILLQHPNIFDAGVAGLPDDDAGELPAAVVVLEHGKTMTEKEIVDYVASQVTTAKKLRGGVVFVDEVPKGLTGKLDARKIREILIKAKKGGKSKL
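Purified P. pyralis luciferase, 10 nM final, with Km-level 10 uM D-luciferin and 10 uM ATP in 50 mM Tris acetate pH 7.5, 10 mM Mg acetate, 0.01% Tween-20, 0.05% BSA; 6-point qHTS titration about 60 µM downward; luminescence read.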
SMN2 splice up = qHTS Assay for Enhancers of SMN2 Splice Variant Expression. HEK293 SMN2-luciferase splicing reporter, luminescence, 30-36 h. Potency, µM (top dose mostly 46.1 µM), most hits filed as activators. 210,000 compounds, 2.8% hits; note: nearly all actives have a fitted effect of over 55% in size
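HEK293 cells carry an SMN2 minigene-luciferase reporter in which exon 7 inclusion puts luciferase in frame. Cells were seeded at 2000 cells/well, attached for 10-12 hours, then exposed to compounds for 30-36 hours at 37C before ONE-Glo luminescence.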
Large screens that a line does not name were inactive; ! = not active in a repeat. Compounds with a hit are over-represented: about 9.3% of the library has one in this group of screens. Calls come from the whole dose curve; as a rule, active = well fitted curve in the direction sought with a large enough effect; inconclusive = small, poorly fitted or top-dose-only effect, or another doubt; inactive = no such curve, though single readings can be large; an effect the other way counts as inactive or inconclusive.

O=C(Nc1nnc(S(=O)(=O)Nc2ccccc2)s1)C1CCCCC1	FLuc counter 8.5µM! (no result: SMN2 splice up)
COC(=O)c1ccc(CSc2nnc(N)s2)cc1	ELG1 repair inh inconclusive, NPC1 promoter act inconclusive, Rab9 promoter act inconclusive, FLuc counter inconclusive
O=C(NNC(=O)c1ccc(NC(=O)C2CC2)cc1)c1ccc(F)cc1	none (no result: SMN2 splice up)
Cc1c(-c2cccc(NC(=O)c3ccc(F)c(F)c3)c2)nc2ncccn12	none (no result: ELG1 repair inh, NPC1 promoter act, Rab9 promoter act, ELG1 genotox, SMN2 splice up)
COc1ccc(-c2csc(NC(=S)NC(=O)c3ccco3)n2)cc1	ELG1 repair inh inconclusive, SMN2 splice up inconclusive
Cc1ccc(S(=O)(=O)Nc2cc3c(cc2NCc2ccccc2)n(C)c(=O)n3C)cc1	FLuc counter inconclusive, SMN2 splice up 14.1µM (no result: ELG1 repair inh, NPC1 promoter act, Rab9 promoter act, ELG1 genotox)
COc1ccc(-c2cc(-c3cccs3)nc(OC)c2C#N)cc1OC	ELG1 repair inh 18.4µM
CCC(CO)Oc1cc(NC(=O)c2ccccc2F)c2ncn(C(C)C)c2c1 (configuration not stated)	ELG1 repair inh 5.17µM (no result: NPC1 promoter act, Rab9 promoter act, FLuc counter, SMN2 splice up)
Cc1ccc(-c2cc(-c3ccc4c(c3)NC(=O)CO4)nc3c2COc2ccc(C)cc2-3)cc1	FLuc counter inconclusive (no result: ELG1 repair inh, NPC1 promoter act, Rab9 promoter act, ELG1 genotox)
Cc1noc(C)c1NC(=O)N(C)C[C@@H]1Oc2ccc(NC(=O)Cc3cn(C)c4ccccc34)cc2CC(=O)N([C@H](C)CO)C[C@@H]1C	none (no result: NPC1 promoter act, Rab9 promoter act, FLuc counter, SMN2 splice up)
COc1ccccc1OC(C)C(=O)Nc1cccc(-c2nc3ccccc3s2)c1 (configuration not stated)	FLuc counter 11µM (no result: ELG1 repair inh, NPC1 promoter act, Rab9 promoter act, ELG1 genotox, SMN2 splice up)
CCC1CN(C(=O)N2CCC(C(=O)NCc3cccc(F)c3)CC2)c2cc(C)ccc2O1 (configuration not stated)	none (no result: ELG1 repair inh, NPC1 promoter act, Rab9 promoter act, ELG1 genotox, SMN2 splice up)
CCc1ccc(S(=O)(=O)Nc2cc3c(cc2C)n(C)c(=O)n3C)cc1	ELG1 repair inh inconclusive, ELG1 genotox inconclusive (no result: SMN2 splice up)
Cc1cc(=O)n2[nH]c(-c3ccccc3)cc2n1	FLuc counter inconclusive (no result: ELG1 repair inh, NPC1 promoter act, Rab9 promoter act, ELG1 genotox)
CCOC(=O)c1nn2c(C(F)(F)F)cc(-c3ccc(OC)cc3)nc2c1Br	none (no result: SMN2 splice up)
Nc1c(C(=O)NCc2ccc(F)cc2)c2nc3ccccc3nc2n1CCCN1CCOCC1	ELG1 repair inh inconclusive
O=C(CN1CCCC1)N/N=C/c1ccc(-c2cccc(Cl)c2)o1	FLuc counter 12µM
COc1ccc(/C=C2\SC(=O)N(CCC(=O)N3CCN(C)CC3)C2=O)cc1	ELG1 repair inh inconclusive, FLuc counter 19µM (no result: SMN2 splice up)
O=C(c1cc2ccccc2oc1=O)N1CCN(c2ncccn2)CC1	ELG1 repair inh inconclusive, Rab9 promoter act inconclusive, ELG1 genotox 18.4µM, FLuc counter 21.3µM
O=C(Nc1nc(-c2ccc(F)c(F)c2)cs1)c1ccc(OCC2CCCO2)cc1 (configuration not stated)	ELG1 repair inh inconclusive (no result: SMN2 splice up)
CC(/C=C/c1ccccc1)=N/NC(=O)c1cc([N+](=O)[O-])cc([N+](=O)[O-])c1	none
CCN(Cc1ccccc1)C(=O)Cn1cc(S(=O)(=O)Cc2cccc(Cl)c2)c2ccccc21	none (no result: ELG1 repair inh, NPC1 promoter act, Rab9 promoter act, ELG1 genotox, SMN2 splice up)
O=C(CN1CCCC1c1ccc2c(c1)OCCO2)NC(=O)Nc1ccccc1F (configuration not stated)	none (no result: SMN2 splice up)
CC(C)c1ccc(C2NC(=O)c3ccccc3O2)cc1 (configuration not stated)	ELG1 genotox inconclusive, FLuc counter 9.53µM (no result: SMN2 splice up)
c1ccc(C2Nc3ccccc3-c3nc4ccccc4n32)cc1 (configuration not stated)	ELG1 repair inh inconclusive, ELG1 genotox inconclusive, FLuc counter 21µM
O=C(/C=C/c1ccc([N+](=O)[O-])cc1)c1cccs1	none (no result: SMN2 splice up)
CC(C)(C)OC(=O)N1CCC(c2nnc(SCc3ccccc3)o2)CC1	none (no result: ELG1 repair inh, NPC1 promoter act, Rab9 promoter act, ELG1 genotox)
